These results are taken from PubChem BioAssay.

Activity calls are given as the source filed them.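 The calls were made as follows, unless noted: active = visually confirmed hit in the image check and inhibition above 20%; inconclusive = visually confirmed hit but inhibition not above 20%; inactive = no visual hit in the image check.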

A short description of test [1]: inhibitors of TNFa-induced NFkB p65 translocation, primary screen, imaging, HUVEC, MLSMR starter and 10KST1 sets (AID 438;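 active = inhibition above 20% together with a positive visual image hit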;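 also: compound added about 3h40 before a 20 min TNFalpha stimulation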;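 as to inhibition: signal is the nuclear over cytoplasmic p65 intensity ratio per well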). The note with it: HUVEC TNFa-induced p65 nuclear translocation; cell count: measured here: nuclei count (cytotoxicity indicator), at 2.08 µM; inhibition: at 2 µM, stronger effect = higher value, 0% TNFa-plus-vehicle, 100% no-TNFa wells.
A short description of test [2]: inhibitors of mutant huntingtin aggregation, primary screen, imaging, exon1htt(103Q)mCFP cells, high-content imaging (AID 483;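 active = visual image review flags a hit and inhibition of aggregation exceeds 20%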;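 also: compound exposure lasted 3 days before fixation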;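 as to nuclei count: percent of the per-plate median nuclei count of sample wells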). The note with it: exon1htt(103Q)mCFP cell line, aggregate imaging, at 2 µM; inhibition of aggregation: stronger effect = higher value; nuclei count: measured here: cell count, toxicity.
Test [3] can be described thus: inhibitors of E-selectin induction by TNFa, primary screen, imaging, HUVEC, immunofluorescence, MLSMR starter and 10KST1 sets (AID 487).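 As to inhibition: signal is fraction of cell area covered by stained E-selectin grains.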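 As to nuclei count: 100% = median nuclei count of all wells on the same plate.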 The note with it: HUVEC TNFalpha-induced E-selectin immunofluorescence imaging, at 2 µM; inhibition: stronger effect = higher value; nuclei count: measured here: cell number, toxicity.
For test [4], the target named is Voltage-gated potassium channel subunit beta-2 (Rattus norvegicus) (UniProt P62483). Kind of test: KvBeta enzyme negative modulators, primary screen, biochemical, NADPH fluorescence (AID 622;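 active = fluorescence slope higher than the sample average by over 3 SD, cut at about -0.22 in these data, passing the limit was not always enough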;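 also: slope of raw intensity against log time taken from 70 to 1610 s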). The note with it: recombinant KvBeta, 4-cyanobenzaldehyde reduction, at 10 µM, stronger effect = higher value.
Test [5] shares this target. Put plainly: KvBeta positive modulators, primary screen, biochemical, NADPH fluorescence (AID 623;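 active = NADPH fluorescence slope more negative than the mean of all samples by about 3 SD, 99.7% confidence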;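 also: fluorescence intensity change per second fitted from 20 to 320 s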). The note with it: Recombinant KvBeta, NADPH fluorescence decrease slope, 10 min; at 10 µM; stronger effect = lower value.
For test [6], the target named is Alpha-2C adrenergic receptor (Homo sapiens) (UniProt P18825). Put plainly: modulators of alpha2C/GIRK thallium flux, primary screen, cell-based, HEK293 alpha2C/GIRK1/2 (AID 624;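 active = fluorescence slope after compound addition differing from the mean of all screened samples at 99.7% confidence, in either direction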;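 also: slope of fluorescence ratio to pre-addition baseline per second over 15 to 24 s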). The note with it: thallium flux BTC fluorescence, at 10 µM, actives lie on both sides.
A short description of test [7]: inhibitors of Sendai virus-induced IRF3 signaling, primary screen, TLR/RLR signaling modifier project, cell-based, Sendai virus stimulus, luciferase, 10K MLSCN set (AID 602276;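 active = inhibition at or above 50% at 10 µM; inactive = inhibition below 50%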;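 also: firefly luciferase from ISG56 promoter only with Renilla not read in this screen; 0% = Sendai virus plus DMSO and 100% = medium plus DMSO without virus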). The note with it: HEK293 RL24 IRF3 luciferase reporter, at 10 µM, stronger effect = higher value.
Test [8] in a line: inhibitors of poly I:C-induced TLR3 signaling, primary screen, cell-based, poly I:C stimulus, luciferase, 10K MLSCN set (AID 602277;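 active = inhibition of the reporter signal at or above 50%; inactive = inhibition below 50%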). The note with it: HEK293-TLR3 RL24 IRF3 luciferase reporter, at 10 µM, stronger effect = higher value. For orientation: A reporter such as luciferase makes a cellular process visible.

Alpha-2C adrenergic receptor (Homo sapiens), sequence (P18825 whole entry, looked up): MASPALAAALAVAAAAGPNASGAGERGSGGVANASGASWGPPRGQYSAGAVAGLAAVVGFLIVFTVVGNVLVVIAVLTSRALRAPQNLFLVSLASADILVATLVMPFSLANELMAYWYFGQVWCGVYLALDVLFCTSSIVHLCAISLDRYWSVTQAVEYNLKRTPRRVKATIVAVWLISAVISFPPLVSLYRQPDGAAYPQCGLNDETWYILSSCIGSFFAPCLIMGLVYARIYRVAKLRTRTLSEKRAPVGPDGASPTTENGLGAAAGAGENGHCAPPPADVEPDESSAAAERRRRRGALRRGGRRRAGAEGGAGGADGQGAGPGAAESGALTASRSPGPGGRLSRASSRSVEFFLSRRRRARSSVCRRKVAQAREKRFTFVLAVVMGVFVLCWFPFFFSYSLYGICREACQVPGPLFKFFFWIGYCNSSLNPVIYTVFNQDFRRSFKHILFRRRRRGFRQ
Voltage-gated potassium channel subunit beta-2 (Rattus norvegicus), sequence (P62483 whole entry, looked up): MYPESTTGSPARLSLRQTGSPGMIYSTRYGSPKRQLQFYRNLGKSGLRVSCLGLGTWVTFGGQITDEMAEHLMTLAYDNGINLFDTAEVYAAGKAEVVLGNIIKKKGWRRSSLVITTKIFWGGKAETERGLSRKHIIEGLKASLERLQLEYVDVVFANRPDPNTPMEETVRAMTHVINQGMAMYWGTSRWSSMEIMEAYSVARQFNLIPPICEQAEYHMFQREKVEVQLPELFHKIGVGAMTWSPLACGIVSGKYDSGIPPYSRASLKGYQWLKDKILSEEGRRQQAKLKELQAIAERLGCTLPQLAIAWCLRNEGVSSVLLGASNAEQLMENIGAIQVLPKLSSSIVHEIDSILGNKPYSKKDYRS

With `COc1cc(OC)nc(NC(=O)CSc2nc3ccccc3o2)n1`, in test [1], the cell count is 740. The inhibition was -0.3% (inactive) in test [1], -18.2% (inactive) in test [3], 12.8% (inactive) in test [7] and -3.75% (inactive) in test [8]. Further, the inhibition of aggregation in test [2] is -30.6% (inactive). The nuclei count in test [2] was determined as 102%; in test [3], 107%. Also, in test [4], the fluorescence slope was -0.609 (inactive). The NADPH fluorescence slope in test [5] was -2.6e-05 (inactive). For the same compound, in test [6], the slope is 0.00329 (inactive).

As for `COc1ccc(C2CC(c3ccc(OC)cc3)n3nc(N)nc3N2)cc1` (centres undefined), the cell count in test [1] was found to be 595. Also, the inhibition in test [1] is 6.1% (inactive); in test [3] it was 28.5% (inactive); in test [7] it was 6.72% (inactive); in test [8], 20.7% (inactive). In addition, the inhibition of aggregation in test [2] was -5.1% (inactive). Also, the values for the nuclei count in test [2] and in test [3] were 99.7% and 102%, respectively. Besides, the fluorescence slope in test [4] was -0.595 (inactive). The NADPH fluorescence slope in test [5] was -3.1e-05 (inactive). In addition, the slope in test [6] is 0.00691 (inactive).

Turning to `O=C(Nn1cnnc1)c1cc2c(s1)CCCC2`, the cell count in test [1] is 346. The inhibition in test [1] is -3.4% (inactive); in test [3], -41.7% (inactive); in test [7], -4.21% (inactive); in test [8] it was 7.24% (inactive). Also, the inhibition of aggregation in test [2] is -5.7% (inactive). Also, the nuclei count in test [2] worked out at 108%; in test [3] it was 112%. Besides, the fluorescence slope in test [4] is -0.411 (inactive). Besides, the NADPH fluorescence slope in test [5] is -4.9e-05 (inactive). For the same compound, in test [6], the slope is 0.00357 (inactive).

In the case of `COc1ccc(S(=O)(=O)N2CCN(CC(=O)Nc3ccc(C)c(F)c3)CC2)cc1`, the cell count in test [1] amounted to 339. For the same compound, the inhibition was -8.1% (inactive) in test [1], -4.2% (inactive) in test [3], 18.5% (inactive) in test [7] and 23.8% (inactive) in test [8]. In test [2], the inhibition of aggregation was -0.4% (inactive). Also, the nuclei count in test [2] was determined as 115%; in test [3], 80.5%. The fluorescence slope in test [4] was -0.518 (inactive). In addition, the NADPH fluorescence slope in test [5] is 1.2e-05 (inactive). Moreover, in test [6], the slope was 0.00517 (inactive).

With `CCOC(=O)CCCOC(=O)c1ccc(S(=O)(=O)N(C)C)cc1`, the cell count in test [1] came out at 374. Also, the inhibition in test [1] was -12.5% (inactive); in test [3], -8.8% (inactive); in test [7] it was 0.818% (inactive); in test [8], 10.6% (inactive). For the same compound, the inhibition of aggregation in test [2] is 2.8% (inactive). The nuclei count in test [2] came out at 67.5%; in test [3] it was 106%. The fluorescence slope in test [4] is -0.454 (inactive). Further, the NADPH fluorescence slope in test [5] is -4.3e-05 (inactive). Also, in test [6], the slope was 0.00644 (inactive).

Turning to `CCc1nn2c(N3CCOCC3)cc(C)nc2c1-c1ccc(F)cc1`, the cell count in test [1] was 716. In addition, the inhibition in test [1] was -9.7% (inactive); in test [3], -46.2% (inactive); in test [7] it was 10.6% (inactive); in test [8], 18.4% (inactive). Besides, the inhibition of aggregation in test [2] was -24.7% (inactive). For the same compound, the nuclei count in test [2] came out at 101%; in test [3] it was 114%. For the same compound, the fluorescence slope in test [4] was -0.465 (inactive). For the same compound, the NADPH fluorescence slope in test [5] is -0.000126 (inactive). Further, the slope in test [6] was 0.0049 (inactive).

Take `Cc1cc(C)c2ccc(N)nc2c1O`: the cell count in test [1] came to 408. Moreover, the inhibition in test [1] was 0.1% (inactive); in test [3], 41.6% (inactive); in test [7] it was 21% (inactive); in test [8], 29.8% (inactive). Besides, in test [2], the inhibition of aggregation is 22.6% (inactive). Moreover, the nuclei count came to 6.8% in test [2] and 107% in test [3]. In addition, the fluorescence slope in test [4] is -0.462 (inactive). For the same compound, in test [5], the NADPH fluorescence slope was -5e-05 (inactive). Further, in test [6], the slope was 0.00457 (inactive).

On to `COc1ccc(N2CCN(c3ccc(N)cc3C#N)CC2)cc1`, for which the cell count in test [1] was 744. The inhibition was -6.6% (inactive) in test [1], -65.8% (inactive) in test [3], 3.39% (inactive) in test [7] and 21.5% (inactive) in test [8]. Further, the inhibition of aggregation in test [2] is 28.1% (inactive). Besides, the results for the nuclei count in test [2] and in test [3] were 102% and 104%, respectively. Also, the fluorescence slope in test [4] is -0.593 (inactive). Moreover, the NADPH fluorescence slope in test [5] was -2.3e-05 (inactive). In test [6], the slope is 0.00782 (inactive).

Consider `CCCCN(C)C(=O)c1ccc(CS(=O)(=O)c2ccccc2C)o1`, for which the cell count in test [1] was found to be 315. The inhibition in test [1] was -10.4% (inactive); in test [3], -44.3% (inactive); in test [7], 7.73% (inactive); in test [8], 13.7% (inactive). In addition, the inhibition of aggregation in test [2] is 10.5% (inactive). Moreover, the figures for the nuclei count in test [2] and in test [3] were 65.2% and 111%, respectively. Moreover, the fluorescence slope in test [4] is -0.569 (inactive). Besides, in test [5], the NADPH fluorescence slope was -1.2e-05 (inactive). Also, the slope in test [6] is 0.00658 (inactive).

As to `Cc1cc(=O)[nH]c(SCc2nc3ncccn3c2Br)n1`, the cell count in test [1] came out at 636. The inhibition in test [1] is -2.4% (inactive); in test [3], -32.2% (inactive); in test [7], 8.84% (inactive); in test [8] it was 23.4% (inactive). Further, the inhibition of aggregation in test [2] was -10.4% (inactive). Further, the nuclei count in test [2] turned out to be 76.5%; in test [3], 107%. In addition, the fluorescence slope in test [4] was -0.27 (inactive). Moreover, the NADPH fluorescence slope in test [5] is -6.4e-06 (inactive). Also, the slope in test [6] is 0.00645 (inactive).

Consider `N#CC1=C(N)Oc2c(ccc3cccnc23)C1c1cccnc1` (centres undefined), for which the cell count in test [1] was 749. Moreover, the inhibition was 7.3% (inactive) in test [1], -67.8% (inactive) in test [3], 47.8% (inactive) in test [7] and 45.8% (inactive) in test [8]. Besides, the inhibition of aggregation in test [2] is 4.4% (inactive). Besides, the results for the nuclei count in test [2] and in test [3] were 89% and 130%, respectively. Moreover, the fluorescence slope in test [4] was -0.469 (inactive). Also, in test [5], the NADPH fluorescence slope is -2e-05 (inactive). The slope in test [6] was 0.0058 (inactive).

`O=C(NC12CC3CC(CC(C3)C1)C2)c1cncc(O)c1`: the cell count in test [1] came to 708. Moreover, the inhibition is 13.5% (inactive) in test [1], -200% (inactive) in test [3], 7.2% (inactive) in test [7] and 26.8% (inactive) in test [8]. Further, the inhibition of aggregation in test [2] is -6.2% (inactive). Further, the values for the nuclei count in test [2] and in test [3] were 102% and 128%, respectively. Moreover, the fluorescence slope in test [4] was -0.608 (inactive). The NADPH fluorescence slope in test [5] is 5e-06 (inactive). Moreover, the slope in test [6] was 0.0069 (inactive).

As to `COc1ccc(N2Cc3ccccc3C2)cc1Cl`, the cell count in test [1] amounted to 579. Also, the inhibition is -12.3% (inactive) in test [1], -2% (inactive) in test [3], -31.1% (inactive) in test [7] and -55.5% (inactive) in test [8]. Besides, the inhibition of aggregation in test [2] was -13.8% (inactive). Moreover, the nuclei count in test [2] turned out to be 84%; in test [3], 98.5%. The fluorescence slope in test [4] was -0.527 (inactive). In addition, in test [5], the NADPH fluorescence slope was -2.4e-05 (inactive). Further, the slope in test [6] was 0.00436 (inactive).

In the case of `CCc1nc(C)c(C#N)c2cc(OC)c(OC)cc12`, in test [1], the cell count turned out to be 387. Moreover, the inhibition in test [1] is -1.1% (inactive); in test [3] it was -7.1% (inactive); in test [7] it was 15.2% (inactive); in test [8] it was 21.3% (inactive). Further, the inhibition of aggregation in test [2] is -2.1% (inactive). Besides, the figures for the nuclei count in test [2] and in test [3] were 79.3% and 97.7%, respectively. Further, the fluorescence slope in test [4] is -0.446 (inactive). Besides, the NADPH fluorescence slope in test [5] was -7.7e-05 (inactive). In addition, the slope in test [6] is 0.00607 (inactive).

In general, inhibition refers to the drop in the measured response relative to a control, in per cent.
